Residue numbers refer to the chain shown, from its start. In all, about 16,000 sequences were measured (“ka relative to ugcaugu”: median about 0.0091, highest 2% from about 0.032 on). Only a selection was taken, and the highest values are over-represented in it overall.
T1: RBFOX1 RRM (Homo sapiens, UniProt Q9NWB1 109-208)
T1 sequence: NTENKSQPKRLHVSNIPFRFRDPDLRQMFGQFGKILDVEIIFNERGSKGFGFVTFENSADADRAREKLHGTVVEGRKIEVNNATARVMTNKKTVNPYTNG

B1: AUUCACC (DNA:RNA)
RNA: GGGAGACCGGAAUUCAGAUUGUCCAUUCACCUUAAAUCCCGUCGUAGCCACCA
DNA 1: CAATCTGAATTCCGGTCTCCC
DNA 2: TGGTGGCTACGACGGGATT
B2: GAGUUGU (DNA:RNA)
RNA: GGGAGACCGGAAUUCAGAUUGUCCGAGUUGUUUAAAUCCCGUCGUAGCCACCA
DNA 1: CAATCTGAATTCCGGTCTCCC
DNA 2: TGGTGGCTACGACGGGATT
B3: CAACGAU (DNA:RNA)
RNA: B2 RNA with G25C, G27A, U28C, U29G, G30A
DNA 1: CAATCTGAATTCCGGTCTCCC
DNA 2: TGGTGGCTACGACGGGATT
B4: AACCAAC (DNA:RNA)
RNA: B1 RNA with U26A, U27C, C30A
DNA 1: CAATCTGAATTCCGGTCTCCC
DNA 2: TGGTGGCTACGACGGGATT
B5: GAAACCA (DNA:RNA)
RNA: B2 RNA with G27A, U28A, U29C, G30C, U31A
DNA 1: CAATCTGAATTCCGGTCTCCC
DNA 2: TGGTGGCTACGACGGGATT
B6: UUUAAUU (DNA:RNA)
RNA: B1 RNA with A25U, C28A, C30U, C31U
DNA 1: CAATCTGAATTCCGGTCTCCC
DNA 2: TGGTGGCTACGACGGGATT
B7: CUGAUGU (DNA:RNA)
RNA: B2 RNA with G25C, A26U, U28A
DNA 1: CAATCTGAATTCCGGTCTCCC
DNA 2: TGGTGGCTACGACGGGATT
B8: GUGCAUA (DNA:RNA)
RNA: B1 RNA with A25G, U27G, C30U, C31A
DNA 1: CAATCTGAATTCCGGTCTCCC
DNA 2: TGGTGGCTACGACGGGATT
B9: UUGCAAG (DNA:RNA)
RNA: B1 RNA with A25U, U27G, C30A, C31G
DNA 1: CAATCTGAATTCCGGTCTCCC
DNA 2: TGGTGGCTACGACGGGATT
B10: GUGCAAG (DNA:RNA)
RNA: B1 RNA with A25G, U27G, C30A, C31G
DNA 1: CAATCTGAATTCCGGTCTCCC
DNA 2: TGGTGGCTACGACGGGATT
B11: GUGCAUC (DNA:RNA)
RNA: B1 RNA with A25G, U27G, C30U
DNA 1: CAATCTGAATTCCGGTCTCCC
DNA 2: TGGTGGCTACGACGGGATT
B12: UUGCAUA (DNA:RNA)
RNA: B1 RNA with A25U, U27G, C30U, C31A
DNA 1: CAATCTGAATTCCGGTCTCCC
DNA 2: TGGTGGCTACGACGGGATT
B13: UUGCAUC (DNA:RNA)
RNA: B1 RNA with A25U, U27G, C30U
DNA 1: CAATCTGAATTCCGGTCTCCC
DNA 2: TGGTGGCTACGACGGGATT
B14: UUGCAAA (DNA:RNA)
RNA: B1 RNA with A25U, U27G, C30A, C31A
DNA 1: CAATCTGAATTCCGGTCTCCC
DNA 2: TGGTGGCTACGACGGGATT
B15: GUGCAUG (DNA:RNA)
RNA: B1 RNA with A25G, U27G, C30U, C31G
DNA 1: CAATCTGAATTCCGGTCTCCC
DNA 2: TGGTGGCTACGACGGGATT
B16: UUGCAUG (DNA:RNA)
RNA: B1 RNA with A25U, U27G, C30U, C31G
DNA 1: CAATCTGAATTCCGGTCTCCC
DNA 2: TGGTGGCTACGACGGGATT
B17: CCUGUAG (DNA:RNA)
RNA: B1 RNA with A25C, U26C, C28G, A29U, C30A, C31G
DNA 1: CAATCTGAATTCCGGTCTCCC
DNA 2: TGGTGGCTACGACGGGATT
B18: UCGAGAU (DNA:RNA)
RNA: B2 RNA with G25U, A26C, U28A, U29G, G30A
DNA 1: CAATCTGAATTCCGGTCTCCC
DNA 2: TGGTGGCTACGACGGGATT
B19: UGCACCC (DNA:RNA)
RNA: B1 RNA with A25U, U26G, U27C, C28A, A29C
DNA 1: CAATCTGAATTCCGGTCTCCC
DNA 2: TGGTGGCTACGACGGGATT
B20: CUGCACG (DNA:RNA)
RNA: B1 RNA with A25C, U27G, C31G
DNA 1: CAATCTGAATTCCGGTCTCCC
DNA 2: TGGTGGCTACGACGGGATT
B21: UGCACGU (DNA:RNA)
RNA: B2 RNA with G25U, A26G, G27C, U28A, U29C
DNA 1: CAATCTGAATTCCGGTCTCCC
DNA 2: TGGTGGCTACGACGGGATT
B22: UGCCACG (DNA:RNA)
RNA: B1 RNA with A25U, U26G, U27C, C31G
DNA 1: CAATCTGAATTCCGGTCTCCC
DNA 2: TGGTGGCTACGACGGGATT
B23: UGCACCG (DNA:RNA)
RNA: B1 RNA with A25U, U26G, U27C, C28A, A29C, C31G
DNA 1: CAATCTGAATTCCGGTCTCCC
DNA 2: TGGTGGCTACGACGGGATT
B24: CUGCACC (DNA:RNA)
RNA: B1 RNA with A25C, U27G
DNA 1: CAATCTGAATTCCGGTCTCCC
DNA 2: TGGTGGCTACGACGGGATT
B25: GUAUAGC (DNA:RNA)
RNA: B1 RNA with A25G, U27A, C28U, C30G
DNA 1: CAATCTGAATTCCGGTCTCCC
DNA 2: TGGTGGCTACGACGGGATT
B26: GGGUUCG (DNA:RNA)
RNA: B2 RNA with A26G, G30C, U31G
DNA 1: CAATCTGAATTCCGGTCTCCC
DNA 2: TGGTGGCTACGACGGGATT
B27: GGGUUUC (DNA:RNA)
RNA: B2 RNA with A26G, G30U, U31C
DNA 1: CAATCTGAATTCCGGTCTCCC
DNA 2: TGGTGGCTACGACGGGATT
B28: GGGUUCC (DNA:RNA)
RNA: B2 RNA with A26G, G30C, U31C
DNA 1: CAATCTGAATTCCGGTCTCCC
DNA 2: TGGTGGCTACGACGGGATT
B29: GGGUUCU (DNA:RNA)
RNA: B2 RNA with A26G, G30C
DNA 1: CAATCTGAATTCCGGTCTCCC
DNA 2: TGGTGGCTACGACGGGATT
B30: UUCCGGG (DNA:RNA)
RNA: B1 RNA with A25U, U27C, A29G, C30G, C31G
DNA 1: CAATCTGAATTCCGGTCTCCC
DNA 2: TGGTGGCTACGACGGGATT
B31: GCGGGGG (DNA:RNA)
RNA: B2 RNA with A26C, U28G, U29G, U31G
DNA 1: CAATCTGAATTCCGGTCTCCC
DNA 2: TGGTGGCTACGACGGGATT
B32: GUGCGGG (DNA:RNA)
RNA: B2 RNA with A26U, U28C, U29G, U31G
DNA 1: CAATCTGAATTCCGGTCTCCC
DNA 2: TGGTGGCTACGACGGGATT
B33: CGGGUUC (DNA:RNA)
RNA: B2 RNA with G25C, A26G, U28G, G30U, U31C
DNA 1: CAATCTGAATTCCGGTCTCCC
DNA 2: TGGTGGCTACGACGGGATT
B34: GGGGUUC (DNA:RNA)
RNA: B2 RNA with A26G, U28G, G30U, U31C
DNA 1: CAATCTGAATTCCGGTCTCCC
DNA 2: TGGTGGCTACGACGGGATT

Target: T1, RBFOX1 RRM
Test: EMSA; HiTS-Eq, 1 nM pool, 10 min; buffer printed only for the single-RNA assays: 10 mM Tris pH 7.5, 150 mM NaCl, 3.4 mM EDTA, 0.001% NP-40, 30 C
Conditions: tags: His6 N-terminal (pET28a); label: 5' 32P
Method in brief: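 Purified RbFox RRM (wild type or mutant) was equilibrated for 10 min in 50 µL with 1 nM of a 5′-radiolabelled pool of RNA with 7 randomized nucleotides, its flanks annealed to DNA oligonucleotides, across increasing protein concentrations. Free RNA was separated by 8% native PAGE, excised, reverse-transcribed, PCR-barcoded and sequenced on an Illumina HiSeq 2500. Relative association constants came from read-count changes of each variant against the control reaction, normalised to the cognate motif.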

Binder	binding signal
B1	0.00129 KA relative to UGCAUGU
B2	0.0179 KA relative to UGCAUGU
B3	0.00177 KA relative to UGCAUGU
B4	0.000641 KA relative to UGCAUGU
B5	0.00223 KA relative to UGCAUGU
B6	0.00658 KA relative to UGCAUGU
B7	0.0201 KA relative to UGCAUGU
B8	0.0221 KA relative to UGCAUGU
B9	0.0333 KA relative to UGCAUGU
B10	0.0274 KA relative to UGCAUGU
B11	0.0315 KA relative to UGCAUGU
B12	0.0139 KA relative to UGCAUGU
B13	0.022 KA relative to UGCAUGU
B14	0.0109 KA relative to UGCAUGU
B15	1 KA relative to UGCAUGU
B16	1 KA relative to UGCAUGU
B17	0.00969 KA relative to UGCAUGU

Binder	binding signal
B18	0.00776 KA relative to UGCAUGU
B19	0.0142 KA relative to UGCAUGU
B20	0.616 KA relative to UGCAUGU
B21	0.514 KA relative to UGCAUGU
B22	0.0198 KA relative to UGCAUGU
B23	0.0145 KA relative to UGCAUGU
B24	0.0128 KA relative to UGCAUGU
B25	0.00925 KA relative to UGCAUGU
B26	0.026 KA relative to UGCAUGU
B27	0.0237 KA relative to UGCAUGU
B28	0.0348 KA relative to UGCAUGU
B29	0.0166 KA relative to UGCAUGU
B30	0.00531 KA relative to UGCAUGU
B31	0.0269 KA relative to UGCAUGU
B32	0.0167 KA relative to UGCAUGU
B33	0.0418 KA relative to UGCAUGU
B34	0.0437 KA relative to UGCAUGU

Source: paper PMC9911399, “Two distinct binding modes provide the RNA-binding protein RbFox with extraordinary sequence specificity”
